What was measured:
Assay in all cases: DAPPL (digital affinity profiling via proximity ligation, sequencing); 10 mM Tris-HCl pH 7.5, 50 mM NaCl, 1 mM DTT, 4% glycerol, room temperature, 30 min; GST-TFs on glutathione beads, 16-mer random dsDNA library, 0.1% formaldehyde crosslink after washing; high values mean tight binding
Conditions in all cases: protein: recombinant; tags: N-terminal GST; dsDNA, one strand shown
FLI1 = target: T1, FLI1 (Homo sapiens, UniProt Q01543 1-452)
T1 sequence: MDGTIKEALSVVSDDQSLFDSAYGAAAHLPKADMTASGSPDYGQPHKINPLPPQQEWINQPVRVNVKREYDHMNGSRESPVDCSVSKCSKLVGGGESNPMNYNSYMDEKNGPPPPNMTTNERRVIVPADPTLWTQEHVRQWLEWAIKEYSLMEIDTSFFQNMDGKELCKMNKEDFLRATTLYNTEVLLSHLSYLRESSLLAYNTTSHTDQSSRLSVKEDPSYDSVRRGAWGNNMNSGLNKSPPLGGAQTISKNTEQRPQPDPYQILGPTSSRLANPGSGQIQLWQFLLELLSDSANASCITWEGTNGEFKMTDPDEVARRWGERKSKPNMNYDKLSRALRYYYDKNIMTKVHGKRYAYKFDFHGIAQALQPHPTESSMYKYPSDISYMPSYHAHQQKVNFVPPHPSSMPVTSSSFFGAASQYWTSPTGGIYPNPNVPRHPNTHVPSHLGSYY
In short: (§1)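 Sequencing on an Illumina NextSeq500 followed washing, crosslinking with 0.1% formaldehyde, proximity ligation (BsaI/T4 ligase, 1 h, 37 °C) and PCR amplification of pools that had been incubated for 30 min at room temperature with 200 nmole of a random double-stranded 16-mer DNA library in Tris/NaCl/DTT/glycerol buffer. Each pool held DNA-barcoded human transcription factors, expressed in yeast as GST fusions and captured on glutathione beads, plus a tag-only sample. Binding signal is a hexamer's read frequency for a factor divided by its frequency in the tag-only sample.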

ELK1 = target: T2, ELK1 (Homo sapiens, UniProt P19419 1-428)
T2 sequence: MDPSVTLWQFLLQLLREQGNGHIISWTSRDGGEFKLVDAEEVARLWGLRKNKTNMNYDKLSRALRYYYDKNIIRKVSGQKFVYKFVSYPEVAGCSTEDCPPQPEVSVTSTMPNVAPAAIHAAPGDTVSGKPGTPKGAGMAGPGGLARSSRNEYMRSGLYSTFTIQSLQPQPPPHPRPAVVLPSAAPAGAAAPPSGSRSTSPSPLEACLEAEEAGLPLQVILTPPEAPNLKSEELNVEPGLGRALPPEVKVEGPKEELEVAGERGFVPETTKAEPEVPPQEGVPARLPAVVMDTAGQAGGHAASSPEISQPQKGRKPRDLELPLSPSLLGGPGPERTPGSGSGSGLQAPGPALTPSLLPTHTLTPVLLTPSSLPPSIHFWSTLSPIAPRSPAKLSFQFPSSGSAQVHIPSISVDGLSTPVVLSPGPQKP
In short: as §1

GABPA = target: T3, GABPA (Homo sapiens, UniProt Q06546 1-454)
T3 sequence: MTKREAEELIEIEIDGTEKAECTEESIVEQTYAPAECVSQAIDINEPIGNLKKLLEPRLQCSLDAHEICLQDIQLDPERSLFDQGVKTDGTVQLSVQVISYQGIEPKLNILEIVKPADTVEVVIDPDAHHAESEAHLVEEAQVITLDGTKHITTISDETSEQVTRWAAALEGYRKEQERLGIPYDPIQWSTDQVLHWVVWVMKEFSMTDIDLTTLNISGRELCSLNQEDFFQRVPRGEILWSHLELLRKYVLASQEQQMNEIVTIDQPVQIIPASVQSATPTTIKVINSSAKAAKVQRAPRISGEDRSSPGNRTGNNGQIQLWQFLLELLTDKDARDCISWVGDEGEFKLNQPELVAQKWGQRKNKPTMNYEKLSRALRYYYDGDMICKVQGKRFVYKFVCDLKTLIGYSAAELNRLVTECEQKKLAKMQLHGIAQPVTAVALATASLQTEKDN
In short: as §1

ERG = target: T4, ERG (Homo sapiens, UniProt P11308 1-479)
T4 sequence: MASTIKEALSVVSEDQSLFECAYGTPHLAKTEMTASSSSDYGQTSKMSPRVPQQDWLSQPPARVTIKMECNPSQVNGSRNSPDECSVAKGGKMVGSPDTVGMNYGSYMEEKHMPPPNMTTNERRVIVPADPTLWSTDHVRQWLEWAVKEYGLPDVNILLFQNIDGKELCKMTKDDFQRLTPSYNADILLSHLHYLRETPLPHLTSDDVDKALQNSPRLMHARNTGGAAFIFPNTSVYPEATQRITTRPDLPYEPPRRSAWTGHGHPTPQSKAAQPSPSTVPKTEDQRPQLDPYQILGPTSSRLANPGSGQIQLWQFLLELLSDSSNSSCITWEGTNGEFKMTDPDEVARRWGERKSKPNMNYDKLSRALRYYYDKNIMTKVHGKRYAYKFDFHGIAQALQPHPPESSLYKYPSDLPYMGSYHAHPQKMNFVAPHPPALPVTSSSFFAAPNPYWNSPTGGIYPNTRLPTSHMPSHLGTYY
In short: as §1

ELF1 = ELF1 (Homo sapiens, UniProt P32519 1-619)
ELF1, sequence (P32519 whole entry): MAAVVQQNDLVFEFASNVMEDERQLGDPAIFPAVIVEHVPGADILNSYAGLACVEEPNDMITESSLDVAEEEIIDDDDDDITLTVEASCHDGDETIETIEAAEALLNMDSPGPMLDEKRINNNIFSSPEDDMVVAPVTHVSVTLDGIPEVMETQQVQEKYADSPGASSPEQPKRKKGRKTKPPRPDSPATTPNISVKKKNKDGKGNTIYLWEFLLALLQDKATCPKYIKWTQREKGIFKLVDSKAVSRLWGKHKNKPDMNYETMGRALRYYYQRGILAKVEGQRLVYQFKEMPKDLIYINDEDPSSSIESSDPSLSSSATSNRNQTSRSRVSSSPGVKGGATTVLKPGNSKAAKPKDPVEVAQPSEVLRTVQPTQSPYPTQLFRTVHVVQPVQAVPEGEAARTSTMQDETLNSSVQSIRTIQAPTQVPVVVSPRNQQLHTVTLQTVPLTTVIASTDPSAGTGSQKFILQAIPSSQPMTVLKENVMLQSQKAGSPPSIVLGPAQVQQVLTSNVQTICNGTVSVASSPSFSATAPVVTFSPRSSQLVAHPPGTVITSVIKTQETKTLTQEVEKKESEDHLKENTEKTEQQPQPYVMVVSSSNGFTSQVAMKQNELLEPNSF
In short: as §1

EHF = target: T5, EHF (Homo sapiens, UniProt Q9NZC4 1-300)
T5 sequence: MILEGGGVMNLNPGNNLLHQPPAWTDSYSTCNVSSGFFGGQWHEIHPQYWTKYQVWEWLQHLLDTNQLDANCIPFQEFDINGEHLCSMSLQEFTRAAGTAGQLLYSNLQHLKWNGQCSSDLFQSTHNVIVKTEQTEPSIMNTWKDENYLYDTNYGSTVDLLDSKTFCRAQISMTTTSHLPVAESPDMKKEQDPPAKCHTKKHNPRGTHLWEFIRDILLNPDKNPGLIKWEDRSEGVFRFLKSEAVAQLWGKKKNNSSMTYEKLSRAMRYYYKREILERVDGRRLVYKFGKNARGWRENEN
In short: as §1

SPI1 = SPI1 (Homo sapiens, UniProt P17947 1-270)
In short: as §1

SPIB = SPIB (Homo sapiens, UniProt Q01892 1-262)
SPIB, sequence (Q01892 whole entry): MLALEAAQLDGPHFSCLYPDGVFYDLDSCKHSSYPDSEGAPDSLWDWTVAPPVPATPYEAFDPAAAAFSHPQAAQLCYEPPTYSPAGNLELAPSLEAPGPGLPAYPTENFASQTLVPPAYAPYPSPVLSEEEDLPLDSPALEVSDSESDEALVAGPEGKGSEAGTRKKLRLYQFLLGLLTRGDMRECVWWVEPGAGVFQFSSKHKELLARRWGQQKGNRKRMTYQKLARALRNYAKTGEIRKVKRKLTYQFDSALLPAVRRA
In short: as §1

ELK3 = target: T6, ELK3 (Homo sapiens, UniProt P41970 1-407)
T6 sequence: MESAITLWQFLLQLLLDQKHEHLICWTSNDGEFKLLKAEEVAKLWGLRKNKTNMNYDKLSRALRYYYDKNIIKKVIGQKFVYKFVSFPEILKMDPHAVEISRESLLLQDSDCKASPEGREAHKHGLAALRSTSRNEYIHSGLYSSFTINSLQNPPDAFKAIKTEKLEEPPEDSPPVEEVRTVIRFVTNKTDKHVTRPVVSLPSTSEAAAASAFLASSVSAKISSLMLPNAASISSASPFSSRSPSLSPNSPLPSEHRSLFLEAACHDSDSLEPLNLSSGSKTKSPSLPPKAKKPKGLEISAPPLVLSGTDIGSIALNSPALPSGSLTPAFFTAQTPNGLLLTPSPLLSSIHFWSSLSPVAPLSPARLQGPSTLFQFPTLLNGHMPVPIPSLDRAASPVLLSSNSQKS
In short: as §1

With TTAGCA the binding signal (FLI1) was 1.21 fold enrichment (6-mer frequency, TF over GST control), the binding signal (ELK1) was 1.19 fold enrichment (6-mer frequency, TF over GST control) and the binding signal (GABPA) was 1.16 fold enrichment (6-mer frequency, TF over GST control). For the same sequence, the binding signal (ERG) was 1.3 fold enrichment (6-mer frequency, TF over GST control), the binding signal (ELF1) was 1.18 fold enrichment (6-mer frequency, TF over GST control) and the binding signal (EHF) was 1.21 fold enrichment (6-mer frequency, TF over GST control). For the same sequence, the binding signal (SPI1) was 1.15 fold enrichment (6-mer frequency, TF over GST control), the binding signal (SPIB) was 1.15 fold enrichment (6-mer frequency, TF over GST control) and the binding signal (ELK3) was 1.17 fold enrichment (6-mer frequency, TF over GST control).
